High-throughput results as filed in PubChem BioAssay.
NOD2 RIPK2 PPI – blocks binding of human NOD2 to RIPK2; O43353; CHO BLA complementation NOD2-RIPK2, CCF4 ratio; inhibition, % at 4.98 µM; actives 0.38% (n = 360,000); AID 624267; in the data active means inhibition above about 21%
PRMT1 FP inh – PRMT1 (human) inhibition, primary screen; Q99873; recombinant PRMT1, activity-based probe fluorescence polarization; inhibition, % at 2.79 µM; actives 1.3% (n = 370,000); AID 652257;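 active means inhibition above about 21% made by adding two undisclosed values, limit read from the data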
ABHD5-PLIN5 inh – inhibitors of human ABHD5-perilipin-5 interaction; Q00G26+Q8WTS1; Split G. princeps luciferase complementation, luminescence, 4 h; inhibition, % at 4 µM; actives 0.78% (n = 360,000);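 active means inhibition above the mean inhibition across every tested compound plus 3 SD, cut at about 22% in these data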
rCAG RNA binder – molecules binding r(CAG) RNA repeats. r(CAG) RNA repeat, TO-PRO-1 dye displacement fluorescence. inhibition, % at 3 µM. actives 1.3% (n = 370,000). AID 651821;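 active means inhibition above the plate cutoff, the mean of all test compounds on that plate plus 3 SD, cut at about 35% in these data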;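 further: higher means more dye released from RNA so lower well fluorescence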
TLR4 MyD88 comp – TLR4-MyD88 interaction inhibition in cells | actives 0.18% (n = 200,000) | inhibition, % at 8.4 µM | HeLa CL3-4 TLR4/MyD88 BLA complementation, FRET ratio | AID 861 | O00206+Q99836; in the data active means inhibition above about 25%
TLR9-MyD88 block – blocks human TLR9 binding to MyD88. Q9NR96+Q99836. CHO BLA complementation TLR9-MyD88, CCF4 FRET ratio. inhibition, % at 4.98 µM. actives 0.21% (n = 340,000);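 active means inhibition above the mean over all tested compounds plus 3 SD, cut at about 21% in these data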
A number is an active result; – = inactive; · = no result given. This is a sample that favours compounds with a hit; in the whole collection about 3.3% have one here.

SMILES | NOD2 RIPK2 PPI | PRMT1 FP inh | ABHD5-PLIN5 inh | rCAG RNA binder | TLR4 MyD88 comp | TLR9-MyD88 block
CCC(C)(C)n1nnnc1C(c1ccc(O)c(OC)c1)N1CCc2ccccc2C1 (configuration not stated) | – | 23 | – | – | – | –
COc1cc(NC(=S)N2CCN(c3ccccn3)CC2)c(OC)cc1Cl | – | 22.0 | – | – | – | –
CCOC(=O)N1CCN(S(=O)(=O)N2CCCC(C(=O)NCCc3ccc(OCC)c(OCC)c3)C2)CC1 (configuration not stated) | – | – | – | – | · | –
CC1CN2C(c3ccc([N+](=O)[O-])cc3)=CSC2=N1 (configuration not stated) | – | 22 | – | – | · | –
O=C(NCc1ccco1)c1nc2nc(-c3cccs3)cc(C(F)(F)F)n2n1 | – | 23 | – | – | – | –
O=C1CSC(=S)N1Nc1ccccc1 | – | 24 | – | – | · | –
CCOC(=O)C1(Cc2ccccc2)CCCN(C(=O)c2ccc(-n3ccnc3)cc2)C1 (configuration not stated) | – | – | – | – | · | –
COc1ccc(NS(=O)(=O)c2cccc(C(=O)NNC(=O)c3ccc(NC(C)=O)cc3)c2)cc1 | – | – | – | – | · | –
CC(=O)c1sc(NS(=O)(=O)c2ccc(C)cc2)nc1C | – | – | – | – | – | –
O=C(OCc1ccccc1)c1ccc(NCc2cc(O)ccc2O)cc1 | – | 22 | – | – | · | –
COc1cc2c[n+](C)c3c4ccccc4ccc3c2cc1OC | – | – | – | – | · | –
O=C1NC(=S)SC1=C1CCCC1 | – | 24 | – | – | – | –
CC(C)(C)c1cc[n+](/C(C(=S)Nc2ccccc2F)=C(/[O-])c2ccc3c(c2)OCCO3)cc1 | – | 24 | – | – | – | –
CC(C)C[C@H]1CN(CCCC[C@H]2CNC(=O)C(=O)N2Cc2ccccc2)C(=O)C(=O)N1CCc1ccc(O)cc1 | – | – | – | – | · | ·
CCC(/C=C1\Sc2ccc(OC)cc2N1CC)=C\c1sc2ccc(OC)cc2[n+]1CCCS(=O)(=O)[O-] | – | 61 | – | – | – | –
O=C1CC(NCC2CCCO2)C(=O)N1c1ccc(Cl)cc1 (configuration not stated) | – | – | – | – | – | –
O=C(NCc1cccnc1)Nc1ccc2c(c1)OCO2 | – | – | – | – | – | –
O=C(O)c1cc(-c2ccco2)nn1-c1ccc(Cl)cc1 | – | – | – | – | – | –
COc1ccc2c3c(cccc13)N(C)N=C2C | – | 48 | – | – | – | –
CN(C)c1ccc(C(=O)Nc2ccc(S(=O)(=O)Nc3nccs3)cc2)cc1 | – | – | – | 35 | · | –
CC(=O)NC1Sc2ccccc2N=C1c1ccccc1 (configuration not stated) | – | 26 | – | – | – | –
CCCn1c(C2CCCN2c2nc(-c3cccc(Br)c3)cs2)nc2ccccc21 (configuration not stated) | – | – | – | – | · | –
COc1cccc2cc(C(=O)CS(=O)(=O)c3ccc(C(C)(C)C)cc3)c(=O)oc12 | – | – | – | 38 | · | –
C#CCOCCOCCOCCNc1nc(N2CCN(C(=O)CCCCCCCCCCNC(=O)[C@H](CCCCN)n3cc(CCO)nn3)CC2)nc(N2CCN(C(=O)CCCCCCCCCCNC(=O)[C@H](CCCCN)n3cc(CCO)nn3)CC2)n1 | – | · | 29 | · | · | –
O=C(COc1cc(F)ccc1[N+](=O)[O-])NCCCc1ccccc1 | – | – | – | – | – | –
SMILES | NOD2 RIPK2 PPI | PRMT1 FP inh | ABHD5-PLIN5 inh | rCAG RNA binder | TLR4 MyD88 comp | TLR9-MyD88 block
CCOC(=O)[C@H]1[C@H]2COc3ccc(C)cc3[C@@H]2N2C(=O)CN(Cc3ccc(Cl)cc3)C(=O)[C@@]12C | – | – | – | – | · | –
O=C(CC1C(=O)NCCN1Cc1ccoc1)NCCCn1ncc2ccccc21 (configuration not stated) | – | – | 33 | – | – | –
COc1ccc(CCNC(=O)/C=C/c2ccco2)cc1OC | – | 23 | – | – | · | –
CCc1ccc(-c2cn3nc(C)c(C)nc3n2)cc1 | – | – | – | – | 27 | –
Cc1ccc(N2C(=O)CC(NCC3CCCO3)C2=O)cc1 (configuration not stated) | – | 45 | – | – | – | –
O=C(Nc1cccc2cccnc12)c1csc([C@@H]2O[C@H](CO)[C@H](O)[C@H](O)[C@H]2O)n1 | – | – | – | – | · | ·
CCCCOc1cccc(C2C(C(=O)c3ccc(C)o3)=C(O)C(=O)N2c2nnc(C)s2)c1 (configuration not stated) | – | 23 | – | – | · | –
O=C(O[C@@H]1OC2COC(=O)c3cc(O)c(O)c(O)c3-c3c(cc(O)c(O)c3O)C(=O)O[C@@H]([C@H]1O)[C@@H]2O)c1cc(O)c(O)c(O)c1 | – | · | 28 | · | – | –
O=C(Cn1sc2ccccc2c1=O)NC12CC3CC(CC(C3)C1)C2 | – | · | 59 | · | – | 21
CCOc1cc(C2CC(=O)N3CN(C4CCCCC4)CSC3=C2C#N)ccc1O (configuration not stated) | – | 32 | – | – | – | –
CN(C)CCN(C(=O)C1=COCCO1)c1nc2ccc(F)cc2s1 | – | – | – | – | · | –
CCN(CC)CCCNC(=O)c1ccc(S(=O)(=O)Nc2ccc(C)c(C)c2)cc1 | – | – | – | – | · | –
O=C(COC(=O)c1cccc(Br)c1)NC1CCCCCCC1 | – | – | – | – | · | –
C#CCOCCOCCOCCNc1nc(N2CCN(C(=O)CCCCCCCCCCNC(=O)[C@H](CCCCN)n3cc(CCCC(=O)O)nn3)CC2)nc(N2CCN(C(=O)CCCCCCCCCCNC(=O)[C@H](CCCN=C(N)N)n3cc(C[C@@H](C)CC)nn3)CC2)n1 | – | · | 45 | · | · | –
CNc1ccccc(-c2ccc3ccccc3n2)c1=O | – | 24 | – | – | – | –
COC(=O)[C@@]1(Sc2ccc(C)cc2)CC(=O)N[C@@H]1c1ccc(Br)cc1 | – | – | – | – | · | ·
OC(c1ccccc1)(c1ccccc1)C1CCN(CCCOc2cccc(Cl)c2)CC1 | · | – | · | – | · | ·
Cc1cc(C)c2c(=O)n3c(nc2c1)C(Cc1ccc(O)cc1)NC(=O)c1cc2ccccc2cc1-3 (configuration not stated) | – | – | – | – | · | –
CCc1ccc(CCNC(=O)OC2CC3CC2[C@H]2CCCCN2[C@H]3Cc2ccccc2)cc1 (some centres not stated) | · | – | · | – | · | ·
O=C(Nc1cccc(S(=O)(=O)NC2=NCCCCC2)c1)c1cc(-c2ccccc2)nc2ccccc12 | – | – | – | – | – | –
CCCCN1CCN(C2=Nc3ccccc3Sc3ccccc32)CC1 | · | – | · | – | · | ·
C#CCOCCOCCOCCNc1nc(N2CCN(C(=O)CCCCCCCCCCNC(=O)[C@H](CCCCN)n3cc(C)nn3)CC2)nc(N2CCN(C(=O)CCCCCCCCCCNC(=O)[C@@H]([C@H](C)CC)n3cc(CCCCCN)nn3)CC2)n1 | 50 | · | 45 | · | · | 23
O=C(O)c1c(C(=O)O)c(-c2ccc(Cl)c(Cl)c2)n2c1CSC2 | – | 30 | – | – | · | –
O=C(OC1C2C=CC1C1C(=O)NC21)c1ccccc1 (configuration not stated) | – | – | – | – | · | –
CN(C)CCCN(C(=O)c1ccc(S(=O)(=O)N2CCc3ccccc32)cc1)c1nc2ccc(F)cc2s1 | – | 23 | – | – | · | –
SMILES | NOD2 RIPK2 PPI | PRMT1 FP inh | ABHD5-PLIN5 inh | rCAG RNA binder | TLR4 MyD88 comp | TLR9-MyD88 block
CCOC(=O)N1CCN(S(=O)(=O)/C=C/c2ccccc2)CC1 | – | – | – | – | – | –
COc1ccc(S(=O)(=O)Nc2nc3ccccc3s2)cc1 | – | – | – | – | – | –
O=C(N/N=C\C=C\c1ccco1)C1COc2ccccc2O1 (configuration not stated) | – | – | 23 | – | · | –
CCOC(=O)c1sc(N(Cc2ccccc2)C(=O)CCl)nc1C | – | 22 | – | – | · | –
CC1(C(=O)Nc2cccnc2)Cc2c(-c3ccc4c(c3)OCO4)ccnc2O1 (configuration not stated) | – | – | – | – | · | ·
CC1=Nc2cc(C(=O)NCC3CCCO3)ccc2Sc2ccc(Br)cc21 (configuration not stated) | – | – | – | – | · | –
COc1ccc(C2C3=C(Nc4ncnn42)c2ccccc2CCC3)cc1 (configuration not stated) | – | – | – | – | – | –
